The list is not random: actives were taken first. Their share in the collection is about 2.9%.
SMARCA2 act: SMARCA2 (BRM) function activators, primary screen, cell-based, luminescence, high throughput | MG213 cells, MMTV-luciferase reporter, dexamethasone, overnight | activation, % at 9.1 µM | actives 1% (n = 370,000) | AID 652017, 2013; in the data active means activation above about 7.8%
proKLK7 act: proKLK7 zymogen activators, primary screen, biochemical, fluorescence intensity; activation, % at 7 µM; purified proKLK7, EDANS-DABCYL substrate fluorescence; 100% is mature enzyme control, 0% vehicle; actives 0.9% (n = 370,000); Kallikrein-7 (Homo sapiens), P49862;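 active means activation above the mean of all tested compounds plus 3 SD, computed per campaign excluding outliers beyond control limits, cut at about 13% in these data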
FAS-TE inh: FAS thioesterase domain inhibitors, primary screen, biochemical, fluorescence intensity, uHTS; AID 602261, 2012; recombinant FAS-TE, OMFH fluorogenic substrate, fluorescence endpoint; inhibition, % at 15 µM; actives 0.67% (n = 360,000);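 active means compounds whose normalised, plate-corrected inhibition of enzyme fluorescence in the single-dose primary screen is 50% or more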
GAA850 FXN act: FXN promoter activators, primary screen, cell-based, luciferase luminescence, HEK293 lucGAA850. AID 540364, 2011. actives 0.56% (n = 360,000). activation, % at 6 µM. HEK293 lucGAA850 FXN promoter luciferase reporter, 24 h; percent of 10 µM SAHA response;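 active means activation above the average of all compounds screened plus 3 SD, cutoff fixed separately per campaign, cut at about 7.5% in these data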
GAA30 counter: GAA30 FXN promoter activators, confirmation, counter-screen for GAA850 frataxin promoter activator project, cell-based, luminescence, HEK293, lucGAA30, triplicate. HEK293 lucGAA30 FXN promoter luciferase, 24 h; DMSO = 0%, 5 µM ipriflavone = 100%. shares compounds with GAA850 FXN act. actives 66% (n = 1,900). activation, % at 6 µM;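 active means mean activation above the mean of solvent-only control wells plus 3 SD, cut at about 22% in these data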;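 further: counterscreen of GAA850 promoter hits where activity marks nonselective or luminescence artifacts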
FXN GAA850 conf: FXN GAA850 promoter activators in reporter cells, confirmation, cell-based, luminescence, HEK293 lucGAA850, triplicate | actives 86% (n = 1,900) | AID 588351, 2011 | activation, % at 6 µM | HEK293 lucGAA850 FXN promoter luciferase reporter, 24 h; 100% = activation by SAHA | shares compounds with GAA850 FXN act;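 active means mean activation above a set limit taken from the primary screen, cut at about 8% in these data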
Numbers stand for hits; . = inactive; / = no result given.

SMILES	SMARCA2 act	proKLK7 act	FAS-TE inh	GAA850 FXN act	GAA30 counter	FXN GAA850 conf
O=C(COC(=O)c1cc([N+](=O)[O-])ccc1N1CCOCC1)c1ccc(OC(F)F)cc1OC(F)F	.	.	.	.	/	/
O=S1(=O)CCN2C(c3cccc4ccccc34)=CSC2=N1	.	.	.	.	/	/
N=C1/C(=C/c2cccs2)C(=O)N=C2SN=C(SCc3ccccc3)N12	.	.	.	.	/	/
CC(Nc1cc(N2CCOCC2)ccc1[N+](=O)[O-])c1ccccc1 (stereo unspecified)	.	.	.	8.8	34	15
Cc1cccc(C)c1NC(=O)CCCSc1nnc(N)s1	.	.	.	.	/	/
COc1ccccc1/C=C/C(=O)c1ccccc1	.	.	.	7.6	87.0	33.0
Nc1c(C(=O)c2ccccc2)oc2ccc(Br)cc12	.	.	.	.	/	/
COc1ccc(S(=O)(=O)N2CCC(Nc3ccccc3Cl)CC2)cc1	.	.	.	.	/	/
Cc1ccc(S(=O)(=O)C2CS(=O)(=O)CC2O)cc1 (stereo unspecified)	.	.	.	.	/	/
N#Cc1nc(-c2ccccc2Cl)oc1N1CCCCC1	.	.	.	8.7	56.2	26.1
CN(C)C(CNC(=O)CSc1nc2sc3c(c2c(=O)n1C)CCCC3)c1ccccc1 (stereo unspecified)	.	.	.	7.9	.	7.6
COc1ccccc1CNc1cc(C)ccc1C	.	.	.	.	/	/
CCOc1ccc(NC(=O)CSC2=NCCN2)cc1	.	.	.	.	/	/
Nc1c(C(=O)c2ccc(Br)cc2)oc2ccccc12	.	.	.	7.7	93	34
Cc1cc(=O)n2[nH]c(-c3ccc(F)cc3)cc2n1	.	.	.	.	/	/
Cc1nc(NC(=O)COC(=O)[C@@H](NC(=O)c2ccco2)C(C)C)c(Cl)cc1Cl	.	.	.	.	/	/
Cc1cc(Br)c2c(c1)/C(=C/C(=O)c1cccs1)C(=O)N2	.	.	.	9.7	.	22
CCCS(=O)(=O)Nc1ccc(N2CCCCC2)c(S(=O)(=O)Nc2ccccc2OC)c1	.	.	.	7.8	.	9.1
C/C(=N\Nc1ccccc1Cl)c1ccc(-n2ccnc2)cc1	.	.	.	.	/	/
CCOC(=O)c1c(NC(=O)CC)sc(C(=O)N2CCCCC2)c1C	.	.	.	.	/	/
Cn1cncc1C#Cc1ccc2c(=O)c3ccccc3oc2c1	.	.	.	7.9	67	40
O=C(/C=C/c1ccccc1[N+](=O)[O-])c1ccc(F)cc1	.	.	.	8.5	57.0	24.6
O=C(C(=O)N1CCC(Cc2ccccc2)CC1)c1ccccc1	.	.	/	/	/	/
Nc1c(-c2ccccc2)cnc2c(-c3ccccc3)cnn12	.	.	.	8.4	91	35
Cc1cc(=O)n2nc(N3CCCC(C(=O)NCc4ccccc4Br)C3)sc2n1 (stereo unspecified)	.	.	.	.	/	/
SMILES	SMARCA2 act	proKLK7 act	FAS-TE inh	GAA850 FXN act	GAA30 counter	FXN GAA850 conf
c1ccc(-c2cnc(-c3ccccn3)nn2)cc1	.	.	.	.	/	/
N#CC(=C1CCCC1)c1nc(-c2ccccc2)cs1	.	.	.	9.5	111.0	39.1
COc1ccccc1NC(=O)CC1C(=O)NCCN1C(=O)Nc1ccccc1 (stereo unspecified)	.	.	.	8.0	.	8.0
COc1cccc(OCCNc2cc(N3CCOCC3)ccc2[N+](=O)[O-])c1	.	.	.	10	67	31
O=C(Oc1c(-c2ccccc2)oc2ccccc2c1=O)c1ccccc1	.	.	.	12.9	45.3	18.7
Cc1cccc([C@@H]2[C@@H]3C(=O)N(Cc4ccccc4)C(=O)[C@@H]3[C@]3(CC(C)C)C(=O)N(c4cccc(Br)c4)C(=O)N23)c1	/	/	88.5	.	/	/
O=C(NC12CC3CC(CC(C3)C1)C2)c1ccc(-c2ccccc2Cl)o1	.	.	.	.	/	/
CNC(CC(=O)c1ccc([N+](=O)[O-])cc1)C(Cl)(Cl)Cl (stereo unspecified)	/	/	.	.	/	/
Cc1ccc(Cl)cc1N1CCN(C(=O)C2CCN(c3nnc(-n4cccc4)s3)CC2)CC1	.	.	.	8.2	.	.
COc1ccc(C(=O)NCCc2ccccc2)cc1[N+](=O)[O-]	.	.	.	.	/	/
O=S1(=O)N=C(Nc2ccc(O)cc2)c2ccccc21	.	.	.	.	/	/
O=C(Nc1nnc(SCc2ccc(F)cc2)s1)C1CC(=O)N(Cc2ccccc2)C1 (stereo unspecified)	.	.	.	11	25	12
COc1ccccc1-c1cc(C(F)(F)F)nc(NCc2ccco2)n1	.	.	.	.	/	/
COc1ccc(NC(=O)NCCc2ccc(Cl)cc2)cc1OC	.	.	.	.	/	/
Cc1ccc(C(C)C)c(OCC(=O)OCC(=O)NC2CC2)c1	.	.	.	.	/	/
O=C(Nc1ccc(NC(=O)c2ccco2)nc1)c1cccc(F)c1	.	.	.	.	/	/
COc1ccccc1C(=O)N=c1sc2c(C)ccc(OC)c2n1C	.	.	.	9.5	82	32
COc1ccc(Cl)cc1CN1CCN(c2nc(C)cc(C)c2C#N)CC1	.	.	.	.	/	/
CC(C)c1ccc(N(C(=O)c2csnn2)C(C(=O)NC(C)(C)C)c2ccncc2)cc1 (stereo unspecified)	.	.	.	14	115	32
CC(NC(=O)OCc1ccccc1)C(=O)Oc1cc2oc(=O)cc(-c3ccccc3)c2cc1Cl (stereo unspecified)	.	24	.	.	/	/
N#Cc1sc2nc(N3CCCCC3)c3c(c2c1N)CCCC3	.	.	.	7.6	.	17
COc1cc2c(cc1OC)C1=C(C#N)CC/C(=N\S(=O)(=O)c3cccc(Cl)c3)N1CC2	.	.	.	8.2	27	14
CS(=O)(=O)N(CC(=O)N1CCCC1)c1cc(Cl)c(Cl)cc1Cl	/	/	.	.	/	/
COc1ccc(NC(=O)C/C(C)=N/NC(=O)C(=O)Nc2cccc(Cl)c2C)c(OC)c1	.	.	.	.	/	/
CCOc1ccc(S(=O)(=O)N2CCCCC2)cc1NC(=O)Cc1cccs1	.	.	.	.	/	/
COc1ccccc1Oc1ccc(N/C=C/C(=O)c2ccco2)cc1	.	.	.	12	83	34
CC(C)(C)c1cc(C(=O)N/N=C/c2ccco2)n[nH]1	.	.	.	8.3	73	29
O=C(N/N=C/c1ccccn1)c1cc(-c2ccccc2)nc2ccccc12	.	.	.	7.7	.	.
CCCNC(=O)c1ccccc1NC(=O)c1ccccc1N(C)S(=O)(=O)c1ccccc1	.	.	.	14	.	19
C=CCN(C(=O)c1oc2c(Cl)cc(C)cc2c1C)C1CCS(=O)(=O)C1 (stereo unspecified)	.	.	.	8.1	102.3	40.4
